Test results: the supplement of paper PMC10849652
Targets with a hit are over-represented here; the source holds about 8,800 in all. About 0.5% of all pairs of compound and target were hits. A number with no mark means an inactive call.

Assays:
Experiment in all cases: log2 fold change, soluble protein after heating vs DMSO (PISA); higher = thermal stabilisation; K562 lysate, 10 uM; active = over 0.2 and 3.5 SD of the protein, either way, in both replicates (recomputed)
[1] = compound: CN1CC[C@H](c2c(O)cc(O)c3c(=O)cc(-c4ccccc4Cl)oc23)[C@H](O)C1 [alvocidib]
Summary of the method: (§1)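 Pellets of K562 cells were dounce-homogenised in PBS pH 7.4 with 1 mM MgCl2, and the crude extract was held at 1 mg/mL protein for a 30 min treatment with 10 μM compound. Aliquots were heated for 3 min over 48°C-58°C and pooled before NP-40 was added to 0.5% at 4°C. The supernatant from 21,000xg for 90 min was quantified by TMTpro 16plex LC-MS/MS with channel sums equalised. Values are reported from duplicates as log-two fold change in thermal stability relative to solvent controls.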

[2] = compound: CN1CCc2c(c3ccccc3n2Cc2ccc(C(=O)NO)cc2)C1 [Tubastatin A]
Summary of the method: as §1

[3] = compound: CNC(=O)C1=CC=CC=C1NC2=NC(=NC=C2Cl)NC3=C(C=C(C=C3)N4CCOCC4)OC
Summary of the method: as §1

[4] = compound: CNC(=O)c1ccc(Nc2ncc(C(F)(F)F)c(NCc3nccnc3N(C)S(C)(=O)=O)n2)cc1 [defactinib]
Summary of the method: as §1

[5] = compound: CNc1nc(-c2ccc3c(N)n[nH]c3c2)cc(N2C[C@@H](C(=O)NC3CCCCC3)CC[C@H]2C)n1
Summary of the method: as §1

[6] = compound: COC(=O)N[C@@H](C)CNc1nccc(-c2cn(C(C)C)nc2-c2cc(Cl)cc(NS(C)(=O)=O)c2F)n1 [encorafenib]
Summary of the method: as §1

[7] = compound: COC(=O)[C@H](CCSC)NC(=O)C1=C(C=C(C=C1)NC[C@H](CS)N)C2=CC=CC=C2
Summary of the method: as §1

[8] = compound: COc1cc(Nc2ncc3c(n2)-c2ccc(Cl)cc2C(c2c(F)cccc2OC)=NC3)ccc1C(=O)O [alisertib]
Summary of the method: as §1

[9] = compound: COc1cc2nc(-c3cc(F)ccc3O)nc(N[C@@H]3CNC[C@H]3C(C)(C)O)c2cc1OC
Summary of the method: as §1

[10] = compound: COc1cc2ncnc(Nc3ccc(F)c(Cl)c3)c2cc1OCCCN1CCOCC1 [gefitinib]
Summary of the method: as §1

[11] = compound: CS(=O)(=O)CCNCc1ccc(-c2ccc3ncnc(Nc4ccc(OCc5cccc(F)c5)c(Cl)c4)c3c2)o1 [lapatinib]
Summary of the method: as §1

[12] = compound: CS(=O)(=O)N1CCN(Cc2cc3nc(-c4cccc5[nH]ncc45)nc(N4CCOCC4)c3s2)CC1 [pictilisib]
Summary of the method: as §1

[13] = compound: C[C@@H](Oc1cc(-c2cnn(C3CCNCC3)c2)cnc1N)c1c(Cl)ccc(F)c1Cl [crizotinib]
Summary of the method: as §1

[14] = compound: C[C@H](C1=CC=C(C=C1)C(=O)NC2=C3C=CNC3=NC=C2)N
Summary of the method: as §1

[15] = compound: C[C@H](Nc1ncnc2nc[nH]c12)c1cc2cccc(Cl)c2c(=O)n1-c1ccccc1 [duvelisib]
Summary of the method: as §1

[16] = compound: Cc1cc(Nc2cc(CN3CCOCC3)c3nc(C)c(Cc4ccc(Cl)cc4F)n3n2)n[nH]1 [gandotinib]
Summary of the method: as §1

[17] = compound: Cc1cc(Nc2cc(N3CCN(C)CC3)nc(Sc3ccc(NC(=O)C4CC4)cc3)n2)n[nH]1 [tozasertib]
Summary of the method: as §1

[18] = compound: Cc1ccc(-n2nc(C(C)(C)C)cc2NC(=O)Nc2ccc(OCCN3CCOCC3)c3ccccc23)cc1 [doramapimod]
Summary of the method: as §1

[19] = compound: Cc1ccc(NC(=O)c2ccc(CN3CC[C@H](N(C)C)C3)c(C(F)(F)F)c2)cc1Nc1nccc(-c2cncnc2)n1 [bafetinib]
Summary of the method: as §1

[20] = compound: Cc1cccc(CC(=O)N2CCc3c2ccc(-c2cn(C)c4ncnc(N)c24)c3F)n1
Summary of the method: as §1

Sequence of UniProt Q15717 (Q15717 whole entry, looked up): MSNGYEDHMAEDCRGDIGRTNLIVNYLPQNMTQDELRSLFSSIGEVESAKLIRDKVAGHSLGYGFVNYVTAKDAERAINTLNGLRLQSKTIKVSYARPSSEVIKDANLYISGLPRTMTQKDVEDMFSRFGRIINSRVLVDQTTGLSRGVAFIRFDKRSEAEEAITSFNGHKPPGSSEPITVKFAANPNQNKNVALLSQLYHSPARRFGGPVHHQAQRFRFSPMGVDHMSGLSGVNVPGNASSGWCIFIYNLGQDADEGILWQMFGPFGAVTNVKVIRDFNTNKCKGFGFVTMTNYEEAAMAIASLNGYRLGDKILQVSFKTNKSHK
Sequence of UniProt Q14674 (Q14674 whole entry, looked up): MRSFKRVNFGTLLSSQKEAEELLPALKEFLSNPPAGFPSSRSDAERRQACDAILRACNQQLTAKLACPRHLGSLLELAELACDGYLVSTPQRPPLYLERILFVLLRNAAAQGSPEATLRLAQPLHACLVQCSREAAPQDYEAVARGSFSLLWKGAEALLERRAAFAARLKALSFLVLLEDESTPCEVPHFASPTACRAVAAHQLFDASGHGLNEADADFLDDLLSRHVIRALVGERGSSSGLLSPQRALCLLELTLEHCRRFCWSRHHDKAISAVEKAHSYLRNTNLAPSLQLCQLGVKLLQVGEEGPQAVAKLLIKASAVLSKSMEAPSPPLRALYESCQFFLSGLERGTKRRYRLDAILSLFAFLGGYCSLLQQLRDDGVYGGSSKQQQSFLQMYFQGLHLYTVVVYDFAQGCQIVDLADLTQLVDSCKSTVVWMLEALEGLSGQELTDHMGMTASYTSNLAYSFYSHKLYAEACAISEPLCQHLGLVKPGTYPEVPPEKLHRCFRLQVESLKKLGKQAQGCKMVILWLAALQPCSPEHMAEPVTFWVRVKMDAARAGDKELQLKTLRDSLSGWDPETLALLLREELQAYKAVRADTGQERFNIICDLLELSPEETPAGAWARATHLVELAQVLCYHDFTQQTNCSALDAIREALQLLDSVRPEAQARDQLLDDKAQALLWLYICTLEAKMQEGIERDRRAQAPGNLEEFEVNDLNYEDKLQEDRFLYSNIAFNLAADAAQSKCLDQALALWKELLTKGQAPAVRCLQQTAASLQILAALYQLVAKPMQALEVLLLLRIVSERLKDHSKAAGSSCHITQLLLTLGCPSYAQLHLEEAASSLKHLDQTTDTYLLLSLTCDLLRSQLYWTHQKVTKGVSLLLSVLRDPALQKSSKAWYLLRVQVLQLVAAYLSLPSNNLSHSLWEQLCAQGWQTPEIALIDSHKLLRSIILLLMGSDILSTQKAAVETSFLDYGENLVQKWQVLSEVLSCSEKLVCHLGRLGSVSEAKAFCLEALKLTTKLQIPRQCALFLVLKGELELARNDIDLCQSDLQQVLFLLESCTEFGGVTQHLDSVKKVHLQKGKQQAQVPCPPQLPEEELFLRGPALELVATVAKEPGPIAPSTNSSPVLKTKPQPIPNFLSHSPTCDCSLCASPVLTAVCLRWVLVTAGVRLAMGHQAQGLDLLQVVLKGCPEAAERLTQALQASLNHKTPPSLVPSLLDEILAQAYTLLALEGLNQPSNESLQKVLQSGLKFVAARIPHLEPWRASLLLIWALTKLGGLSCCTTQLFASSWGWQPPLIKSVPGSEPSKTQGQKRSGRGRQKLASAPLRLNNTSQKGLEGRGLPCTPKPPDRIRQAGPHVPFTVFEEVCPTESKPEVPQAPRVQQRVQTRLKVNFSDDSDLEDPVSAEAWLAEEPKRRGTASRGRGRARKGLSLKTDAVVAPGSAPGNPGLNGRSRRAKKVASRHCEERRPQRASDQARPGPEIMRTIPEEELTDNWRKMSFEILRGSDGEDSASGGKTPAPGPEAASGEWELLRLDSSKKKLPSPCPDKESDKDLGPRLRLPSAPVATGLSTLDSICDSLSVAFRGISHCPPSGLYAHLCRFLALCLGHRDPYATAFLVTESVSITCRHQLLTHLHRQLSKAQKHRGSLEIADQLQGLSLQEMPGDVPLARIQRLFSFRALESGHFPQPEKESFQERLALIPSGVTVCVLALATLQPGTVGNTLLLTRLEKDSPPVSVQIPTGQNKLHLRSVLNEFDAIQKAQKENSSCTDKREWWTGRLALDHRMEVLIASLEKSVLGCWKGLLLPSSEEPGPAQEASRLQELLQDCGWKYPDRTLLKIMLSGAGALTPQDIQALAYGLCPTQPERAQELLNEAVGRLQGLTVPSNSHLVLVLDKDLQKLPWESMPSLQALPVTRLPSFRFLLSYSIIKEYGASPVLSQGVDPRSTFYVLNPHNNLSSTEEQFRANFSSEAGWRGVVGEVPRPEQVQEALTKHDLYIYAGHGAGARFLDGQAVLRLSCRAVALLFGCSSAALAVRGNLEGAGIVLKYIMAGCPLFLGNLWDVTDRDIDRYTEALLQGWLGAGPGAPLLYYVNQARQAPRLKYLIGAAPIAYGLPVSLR
Sequence of UniProt Q96A65 (Q96A65 whole entry, looked up): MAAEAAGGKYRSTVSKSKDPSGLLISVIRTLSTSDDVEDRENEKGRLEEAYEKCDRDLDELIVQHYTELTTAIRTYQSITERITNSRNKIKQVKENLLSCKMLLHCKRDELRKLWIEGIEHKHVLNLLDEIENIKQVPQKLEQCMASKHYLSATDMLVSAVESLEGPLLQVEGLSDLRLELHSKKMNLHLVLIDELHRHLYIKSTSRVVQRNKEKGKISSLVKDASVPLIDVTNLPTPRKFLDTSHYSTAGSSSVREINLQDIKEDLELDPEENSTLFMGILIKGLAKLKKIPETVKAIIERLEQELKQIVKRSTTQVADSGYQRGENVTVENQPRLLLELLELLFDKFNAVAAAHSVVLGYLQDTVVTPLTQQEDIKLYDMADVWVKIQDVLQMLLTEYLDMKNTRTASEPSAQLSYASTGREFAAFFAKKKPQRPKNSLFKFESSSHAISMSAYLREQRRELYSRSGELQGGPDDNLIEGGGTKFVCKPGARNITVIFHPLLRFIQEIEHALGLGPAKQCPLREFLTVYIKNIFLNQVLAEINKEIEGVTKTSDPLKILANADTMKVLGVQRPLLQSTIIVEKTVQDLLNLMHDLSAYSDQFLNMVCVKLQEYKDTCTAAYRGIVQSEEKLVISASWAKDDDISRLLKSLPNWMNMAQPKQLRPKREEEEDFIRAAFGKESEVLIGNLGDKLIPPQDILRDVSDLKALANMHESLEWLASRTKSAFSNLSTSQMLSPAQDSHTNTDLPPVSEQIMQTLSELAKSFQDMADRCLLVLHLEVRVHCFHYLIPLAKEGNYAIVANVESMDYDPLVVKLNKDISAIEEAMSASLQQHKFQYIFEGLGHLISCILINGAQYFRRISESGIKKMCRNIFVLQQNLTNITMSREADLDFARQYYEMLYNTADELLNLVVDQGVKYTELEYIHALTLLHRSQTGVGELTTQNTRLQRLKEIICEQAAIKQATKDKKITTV
Sequence of UniProt P26378 (P26378 whole entry, looked up): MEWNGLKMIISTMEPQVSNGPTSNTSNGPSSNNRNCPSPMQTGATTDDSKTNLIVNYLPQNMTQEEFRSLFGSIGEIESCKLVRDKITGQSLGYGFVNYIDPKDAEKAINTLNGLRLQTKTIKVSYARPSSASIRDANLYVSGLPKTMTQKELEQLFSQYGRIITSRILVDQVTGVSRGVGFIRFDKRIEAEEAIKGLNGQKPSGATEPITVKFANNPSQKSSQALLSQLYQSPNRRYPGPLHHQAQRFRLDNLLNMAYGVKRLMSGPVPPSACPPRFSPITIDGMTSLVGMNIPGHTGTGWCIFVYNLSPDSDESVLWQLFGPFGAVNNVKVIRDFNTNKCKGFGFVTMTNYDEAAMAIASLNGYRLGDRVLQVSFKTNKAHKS
Sequence of UniProt Q56P03 (Q56P03 whole entry, looked up): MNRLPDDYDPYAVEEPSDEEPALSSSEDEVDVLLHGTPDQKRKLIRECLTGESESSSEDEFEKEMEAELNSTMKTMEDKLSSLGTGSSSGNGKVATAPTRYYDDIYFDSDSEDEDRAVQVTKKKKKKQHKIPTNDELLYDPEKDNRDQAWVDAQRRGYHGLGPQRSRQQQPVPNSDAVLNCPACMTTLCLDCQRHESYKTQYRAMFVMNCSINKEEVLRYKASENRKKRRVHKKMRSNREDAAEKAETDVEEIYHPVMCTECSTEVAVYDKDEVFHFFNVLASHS
Sequence of UniProt Q92889 (Q92889 whole entry, looked up): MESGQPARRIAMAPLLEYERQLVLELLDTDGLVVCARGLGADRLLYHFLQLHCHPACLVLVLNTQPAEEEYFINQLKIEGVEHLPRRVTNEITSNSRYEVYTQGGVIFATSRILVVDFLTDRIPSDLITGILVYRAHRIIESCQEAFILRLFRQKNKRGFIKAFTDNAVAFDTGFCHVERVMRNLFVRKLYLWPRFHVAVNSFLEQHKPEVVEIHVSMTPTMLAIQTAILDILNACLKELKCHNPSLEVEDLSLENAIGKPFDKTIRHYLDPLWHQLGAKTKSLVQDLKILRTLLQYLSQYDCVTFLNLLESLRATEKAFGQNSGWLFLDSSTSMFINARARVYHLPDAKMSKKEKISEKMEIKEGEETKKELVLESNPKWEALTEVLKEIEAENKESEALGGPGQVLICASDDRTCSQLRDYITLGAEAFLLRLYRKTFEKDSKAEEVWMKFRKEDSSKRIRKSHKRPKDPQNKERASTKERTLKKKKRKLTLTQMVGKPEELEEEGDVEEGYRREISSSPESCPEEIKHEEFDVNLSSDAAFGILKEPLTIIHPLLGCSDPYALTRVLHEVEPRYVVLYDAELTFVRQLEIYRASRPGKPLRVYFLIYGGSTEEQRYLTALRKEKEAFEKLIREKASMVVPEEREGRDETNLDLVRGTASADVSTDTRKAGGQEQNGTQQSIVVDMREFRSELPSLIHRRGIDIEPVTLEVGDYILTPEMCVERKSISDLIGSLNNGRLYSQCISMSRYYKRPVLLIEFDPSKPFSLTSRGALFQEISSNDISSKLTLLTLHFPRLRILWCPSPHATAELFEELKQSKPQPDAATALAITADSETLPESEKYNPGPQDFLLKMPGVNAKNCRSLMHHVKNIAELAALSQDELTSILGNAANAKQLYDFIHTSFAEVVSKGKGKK

Target | log2 fold change [1] | log2 fold change [2] | log2 fold change [3] | log2 fold change [4] | log2 fold change [5] | log2 fold change [6] | log2 fold change [7] | log2 fold change [8] | log2 fold change [9] | log2 fold change [10] | log2 fold change [11] | log2 fold change [12] | log2 fold change [13] | log2 fold change [14] | log2 fold change [15] | log2 fold change [16] | log2 fold change [17] | log2 fold change [18] | log2 fold change [19] | log2 fold change [20]
EXOC4 (UniProt Q96A65) | 0.03 | -0.073 | -0.053 | 0.039 | -0.084 | 0.022 | 0.078 | 0.009 | 0.008 | -0.035 | -0.038 | 0.018 | -0.044 | 0.011 | 0.024 | -0.165 | -0.028 | -0.023 | -0.056 | 0.015
FLAD1 (UniProt Q8NFF5) | 0.035 | -0.214 | 0.039 | -0.008 | -0.013 | 0.031 | 0.137 | -0.025 | -0.013 | -0.042 | 0.007 | 0.002 | -0.024 | 0.021 | 0.05 | 0.044 | -0.052 | -0.02 | -0.052 | -0.05
FTSJ1 (UniProt Q9UET6) | 0.003 | -0.038 | 0.049 | -0.021 | -0.016 | -0.025 | 0.089 | 0.004 | 0.005 | -0.001 | 0.01 | -0.002 | -0.051 | 0.051 | -0.009 | -0.088 | -0.064 | 0.03 | 0.041 | -0.052
EAPP (UniProt Q56P03) | 0.048 | -0.025 | 0.078 | -0.017 | 0.107 | -0.014 | -0.053 | -0.042 | 0.017 | -0.03 | -0.033 | 0.058 | 0 | 0.03 | 0.03 | -0.157 | -0.09 | -0.058 | 0.109 | 0.128
ELAVL1 isoform 2 (UniProt Q15717) | 0.013 | -0.187 | 0.05 | -0.005 | -0.011 | 0.018 | 0.166 | 0.019 | -0.002 | 0.048 | 0.031 | -0.002 | -0.037 | 0.055 | 0.001 | -0.067 | -0.047 | 0.007 | -0.004 | -0.026
EGLN1 (UniProt Q9GZT9) | -0.017 | -0.088 | 0.025 | 0.033 | -0.026 | 0 | 0.091 | 0.009 | 0.022 | -0.003 | -0.075 | 0.031 | -0.018 | 0.037 | 0.199 | -0.036 | 0.034 | 0.006 | 0.001 | -0.055
EXOC2 (UniProt Q96KP1) | 0.025 | -0.107 | -0.012 | 0.046 | -0.048 | 0.031 | 0.027 | 0 | 0.007 | 0.005 | -0.016 | -0.011 | -0.099 | 0.017 | -0.032 | -0.185 | 0.001 | 0.042 | -0.056 | 0.059
EED, A0A5F9ZI63 | -0.007 | -0.026 | 0.039 | 0.003 | 0.036 | 0.004 | 0.063 | -0.01 | 0.013 | -0.025 | 0.047 | -0.014 | -0.001 | -0.041 | -0.006 | 0.022 | -0.01 | 0.006 | 0.033 | 0.076
ESPL1 (UniProt Q14674) | 0.044 | -0.023 | 0.129 | -0.188 | 0.053 | 0.101 | -0.013 | 0.004 | -0.233 | -0.009 | 0.053 | 0.07 | -0.015 | 0.027 | -0.011 | 0.026 | 0.024 | -0.044 | -0.077 | 0.057
DSTN (UniProt P60981) | -0.011 | -0.089 | 0.015 | 0.002 | -0.072 | -0.011 | -0.071 | -0.013 | -0.02 | -0.043 | 0.01 | 0.008 | 0.007 | -0.02 | -0.001 | -0.023 | 0.031 | -0.015 | 0.057 | 0.019
FXR1 (UniProt P51114) | -0.028 | -0.176 | 0.02 | -0.043 | -0.039 | 0.057 | 0.035 | -0.012 | 0.012 | -0.022 | -0.026 | -0.052 | -0.006 | -0.106 | 0.023 | -0.02 | 0.008 | 0.065 | -0.03 | 0.05
FMNL1 isoform 3 (UniProt O95466) | 0.011 | -0.053 | 0.015 | 0.021 | 0.015 | 0.093 | 0.018 | 0.029 | 0.044 | -0.061 | 0.058 | 0.005 | -0.013 | 0.044 | 0 | -0.056 | -0.051 | 0.048 | -0.055 | 0.042
ENO2 (UniProt P09104) | -0.279 (active) | 0.024 | -0.018 | -0.007 | 0.073 | 0.032 | 0.086 | -0.025 | -0.014 | -0.021 | 0.01 | 0.012 | -0.009 | -0.358 (active) | 0.04 | 0.214 | -0.111 | -0.012 | -0.014 | 0.264 (active)
FAM53B (UniProt Q14153) | -0.125 | 0.473 (active) | 0.098 | 0.025 | -0.064 | 0.019 | -0.1 | -0.04 |  | -0.075 |  | 0.02 | -0.03 | -0.032 | 0.079 | 0.037 | 0.024 | 0.169 | -0.023 | 0.083
ERCC4 (UniProt Q92889) | -0.268 | -0.021 | 0.058 | 0.101 | -0.029 | -0.065 | -0.001 | 0.047 | 0.024 | 0.044 | -0.023 | -0.013 | -0.031 | -0.544 (active) | 0.003 | 0.054 | -0.059 | 0.087 | -0.101 | 0.159
ELAVL4 (UniProt P26378) | 0.019 | -0.125 | 0.036 | -0.007 | -0.003 | 0.003 | 0.211 | 0.136 | -0.031 | 0.056 | -0.017 |  | -0.065 | -0.064 | 0.03 | -0.034 | 0.05 | 0.035 |  | -0.061
